# Data: PubChem BioAssay AID1645853 (Buhrlage Lab, Dana-Farber Cancer Institute and Novartis …, 2021)
# Hit rate of the full screen: of about 47,000 compounds, about 2,000 (4.3%) were called active. Cut-off read from the data, not from the text of the source: active = inhibition above about 30%; inactive = the rest. Many of the other results were omitted from the sample, so actives are more common in it than they were.
# Target: Ubiquitin carboxyl-terminal hydrolase 8 (Homo sapiens) (UniProt P40818)
# Assay: inhibitors of human USP8 deubiquitinase (AID 1645853)
# Conditions: purified USP8, Ub-rhodamine cleavage fluorescence, 30 min; at 20 µM; stronger effect = higher value
# Sequence of Ubiquitin carboxyl-terminal hydrolase 8 (Homo sapiens) (P40818 whole entry, looked up): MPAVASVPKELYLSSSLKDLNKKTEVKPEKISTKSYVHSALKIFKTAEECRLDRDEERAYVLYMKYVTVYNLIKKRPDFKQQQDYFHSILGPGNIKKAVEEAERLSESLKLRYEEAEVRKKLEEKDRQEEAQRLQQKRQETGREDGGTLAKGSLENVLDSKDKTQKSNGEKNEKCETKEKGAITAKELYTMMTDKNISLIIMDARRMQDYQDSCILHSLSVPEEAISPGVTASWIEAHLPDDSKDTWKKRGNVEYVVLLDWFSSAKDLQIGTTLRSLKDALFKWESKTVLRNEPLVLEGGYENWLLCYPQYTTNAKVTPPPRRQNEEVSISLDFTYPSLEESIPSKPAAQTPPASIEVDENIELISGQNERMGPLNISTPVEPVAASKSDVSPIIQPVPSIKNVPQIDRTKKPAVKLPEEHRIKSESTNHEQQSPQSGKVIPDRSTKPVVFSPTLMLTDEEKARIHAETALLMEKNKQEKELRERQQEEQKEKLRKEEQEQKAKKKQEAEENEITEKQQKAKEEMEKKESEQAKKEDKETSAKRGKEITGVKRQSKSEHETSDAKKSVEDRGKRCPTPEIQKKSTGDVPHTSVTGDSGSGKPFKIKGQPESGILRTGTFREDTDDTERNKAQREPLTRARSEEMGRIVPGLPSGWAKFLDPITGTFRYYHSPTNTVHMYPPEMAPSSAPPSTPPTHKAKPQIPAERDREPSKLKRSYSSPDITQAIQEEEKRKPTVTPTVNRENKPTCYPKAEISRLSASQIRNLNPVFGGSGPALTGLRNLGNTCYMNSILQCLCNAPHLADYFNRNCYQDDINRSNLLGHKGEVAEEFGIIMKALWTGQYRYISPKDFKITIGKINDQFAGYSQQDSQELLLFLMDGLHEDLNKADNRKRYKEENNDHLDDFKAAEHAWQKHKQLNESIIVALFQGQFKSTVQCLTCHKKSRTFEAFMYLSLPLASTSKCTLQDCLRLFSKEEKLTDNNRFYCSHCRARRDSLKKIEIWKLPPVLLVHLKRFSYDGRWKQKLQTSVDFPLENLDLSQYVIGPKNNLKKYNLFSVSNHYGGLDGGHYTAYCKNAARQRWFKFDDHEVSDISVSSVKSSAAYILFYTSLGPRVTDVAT
row,SMILES,inhibition
1,Cc1oc(CNC(=O)Cc2ccc(Cl)cc2)nc1C(=O)N1CCC(C)CC1,0.0949% (inactive)
2,COc1ccc(-c2noc(CN(C3CCCCC3)S(=O)(=O)c3ccc(OC)cc3)n2)cc1,14% (inactive)
3,O=C(NCCC(=O)N1CCC2(CC1)NCCc1[nH]cnc12)c1ccc(-c2ccccc2)cc1,34.7% (active)
4,CC(C)CCNC(=O)C1(C)Cn2c(cc3ccccc32)C(=O)N1Cc1ccccc1F (centres undefined),0.22% (inactive)
5,O=C(NCc1ccc2c(c1)OCO2)C1CCCN(c2nc3ccc(Cl)cc3[nH]2)C1 (centres undefined),7.49% (inactive)
6,CCS(=O)(=O)Nc1cc(S(=O)(=O)Nc2cc(Cl)ccc2Cl)ccc1N1CCOCC1,2.1% (inactive)
7,COc1cccc(NC(=O)c2nnn(Cc3nc(-c4cccc(C)c4)oc3C)c2N)c1,-2.67% (inactive)
8,COc1ccc(N2CC(c3nnc(NC(=O)CCc4ccccc4)s3)CC2=O)cc1 (centres undefined),43.3% (active)
9,Cc1cc(F)ccc1NC(=O)c1cc(C2CC2)n2nccc2n1,-4.45% (inactive)
10,CC1Oc2ccccc2N(Cc2nc(-c3cccc(F)c3)no2)C1=O (centres undefined),-3.17% (inactive)
11,COc1cccc(NC(=O)CN2CCN(c3nc4ccc([N+](=O)[O-])cc4s3)CC2)c1,-52.2% (inactive)
12,COc1cccc(NC(=O)Cn2c(-c3ccccc3)nc(C)cc2=O)c1,2.3% (inactive)
13,Cc1ccc(S(=O)(=O)N(CC(=O)NC(C)c2ccccc2)Cc2ccccc2F)cc1 (centres undefined),5.32% (inactive)
14,COC(=O)c1ccc(C2Oc3ccccc3CN2c2ccccc2Cl)cc1 (centres undefined),22% (inactive)
15,O=C(C1COc2ccccc2O1)N1CCN(c2nc(C(F)(F)F)nc3ccccc23)CC1 (centres undefined),11.8% (inactive)
16,O=C(Cc1ccccc1Cl)Nc1ccc(N2CCOCC2)cc1,51.8% (active)
17,O=C(NC1CCCCC1)c1ccc2c(=O)nc3c(-c4ccccc4F)n[nH]n3c2c1,49.8% (active)
18,CC(=O)c1ccc(NC(=O)c2cccc(-c3nc(-c4ccccc4)no3)c2)cc1,8.62% (inactive)
19,O=C(NC(c1ccccc1)C1CC1)c1ccc2c(c1)S(=O)(=O)Nc1ncnn1-2 (centres undefined),-8.33% (inactive)
20,O=C1CN(C(=O)CNc2ccccc2N2CCCC2=O)c2ccccc2N1,4.28% (inactive)
21,O=C(NCc1ccc2c(c1)OCO2)C1=CCN(Cc2ccccc2)CC1,-26.8% (inactive)
22,CCN1CCn2c(-c3cnn(C)c3)cnc2C12CCN(S(=O)(=O)CC(C)C)CC2,-29.1% (inactive)
23,Cc1cnc(NC(=O)Cn2cnc3c2c(=O)n(C)c(=O)n3C)s1,19.6% (inactive)

row,SMILES,inhibition
1,COCCn1c(=O)[nH]c2cc(C(=O)N3CCC(Cc4ccccc4)CC3)ccc2c1=O,-0.0121% (inactive)
2,CCOc1ccc(NC(=O)Cn2cc(C(=O)c3ccc(Cl)cc3)c(=O)c3cc(OC)ccc32)cc1,-4.68% (inactive)
3,Cc1nn(-c2ccccc2)c2c1C(C(=O)c1ccc(Cl)s1)CC(=O)N2 (centres undefined),10.5% (inactive)
4,CC1(C(=O)NC2CCCC2)Cn2c(cc3ccccc32)C(=O)N1c1ccc(F)cc1 (centres undefined),50.7% (active)
5,Cn1nc(C2CCN(Cc3ccc4c(c3)CC(C)(C)O4)CC2)c2nccnc21,-31% (inactive)
6,Nc1cc(C2CCN(C(=O)Cc3ccc(F)cc3)CC2)no1,1.13% (inactive)
7,COc1ccc(OCC(=O)Nc2noc(-c3ccccc3)n2)cc1,15.1% (inactive)
8,O=C(NCCc1cccnc1)c1ccn(-c2ccc3ccccn23)n1,-25.8% (inactive)
9,COc1cccc(-c2cc(C(=O)N3CCN(c4ccc(N5CCOCC5)nn4)CC3)[nH]n2)c1,-8.45% (inactive)
10,CCOC(=O)c1cc2c(ccn2-c2ccc(F)cc2)n1Cc1ncc(C)c(OC)c1C,3.2% (inactive)
11,COc1ccc(C2CC(=O)c3cnc(NCc4ccco4)nc3C2)c(OC)c1 (centres undefined),-0.335% (inactive)
12,CC(C)N(C(=O)CSc1nc2ccc([N+](=O)[O-])cc2s1)C(C)C,49.5% (active)
13,Cc1cc(OCC(=O)Oc2ccc(-n3cnnn3)cc2)cc(C)c1Cl,44.3% (active)
14,CCC(Cc1ccccc1)NS(=O)(=O)c1ccc2c(c1)NC(=O)CS2 (centres undefined),3.6% (inactive)
15,CC1CCN(S(=O)(=O)CC(F)(F)F)Cc2nc3ccccc3n21 (centres undefined),-0.0013% (inactive)
16,N=C(N)C1CN(Cc2ccccc2)C(=O)NC1=O (centres undefined),-100% (inactive)
17,O=C(O)c1c2c(nc3ccccc13)/C(=C/c1ccc(F)cc1)CCC2,35.2% (active)
18,CCOc1ccc(Nc2nc(O)c(CC(=O)Nc3cccc(C)c3)s2)cc1,29.3% (inactive)
19,Cc1ccc(N2CCCS2(=O)=O)cc1NC(=O)Cc1ccc(Cl)cc1,15.3% (inactive)
20,O=C(c1cnccn1)N1CC(C(=O)N2CCCC2)C1,0.517% (inactive)
21,CN1CCN(c2ncc(NC(=O)c3ccccn3)cn2)CC1,-1.52% (inactive)
22,Fc1ccc(-n2cc(-c3ccccc3)c3c(NCc4ccco4)ncnc32)cc1,5.27% (inactive)
23,CCCN1CCN(c2ccc(C(=O)O)cc2NS(=O)(=O)c2cc(F)ccc2F)CC1,84.9% (active)

row,SMILES,inhibition
1,O=C(NCC1CC1)[C@H]1C[C@@H]2CN(CC3CC3)C[C@H]1O2,-27.5% (inactive)
2,C[C@H](NC(=O)c1ccc2c(c1)OCO2)c1nc2cc(-c3ccc(F)cc3)ncn2n1,18% (inactive)
3,COC(=O)C1CCN(C(=O)CC[C@H]2CNC(=O)[C@@H]3[C@@H](CCN3Cc3ccc(C)cc3)N2C)CC1,35.8% (active)
4,Cc1ccc(CCNCc2c(C(=O)O)n(C)c3ccccc23)cc1,-1.77% (inactive)
5,O=C(COc1ccccc1)Nc1cnc(-c2cccc(Cl)c2)nc1,60.7% (active)
6,Nc1cccc(C(=O)CC2(O)C(=O)N(CCc3ccccc3)c3ccccc32)c1 (centres undefined),-96.8% (inactive)
7,N#Cc1ccc(-c2nc(CS(=O)(=O)c3ccc(Cl)cc3)no2)cc1,-6.87% (inactive)
8,O=C(NC1CCN(Cc2ccccc2)CC1)c1cc2cn(C3CC3)cc2s1,31.4% (active)
9,O=C(NCCc1ccccc1)c1ccc2c(=O)n(Cc3ccco3)c(=O)n(Cc3cccc([N+](=O)[O-])c3)c2c1,83.9% (active)
10,Cc1noc(-c2cccn(Cc3cc(F)ccc3F)c2=O)n1,2.57% (inactive)
11,Cc1cccc(C2=NC3(CCN(CC(=O)Nc4ccccc4C)CC3)NC2=O)c1,-2.9% (inactive)
12,CC1(C)CC(=O)c2ccc(OCC(=O)Nc3ccccc3)cc2O1,5.38% (inactive)
13,CC(C)(C)c1ccc(Cn2nnc3c(=O)[nH]c(C4CCN(S(=O)(=O)c5ccc6c(c5)OCCO6)CC4)nc32)cc1,7.01% (inactive)
14,Cc1cc(C(F)(F)F)nn1CC(=O)O,-0.231% (inactive)
15,COc1cccc(CCC(=O)N2CCN(c3cc(C)n4cnnc4n3)CC2)c1,-8.31% (inactive)
16,Cc1cccc(NC(=O)N2CCCC3(CCCN3C)C2)c1 (centres undefined),-319% (inactive)
17,CC1[C@@H]2[C@@H](C(=O)N3CCOCC3)C[C@H](CN1S(=O)(=O)N(C)C)N2Cc1ccccc1 (some centres undefined),0.42% (inactive)
18,O=C(Nc1ccc(Cl)cc1F)c1cc(-c2ccccn2)n[nH]1,19.3% (inactive)
19,Cc1cc(C)cc(NC(=O)c2cnc3sc4c(n3c2=O)CCCC4)c1,3.8% (inactive)
20,Cc1cccc(NC(=O)Cn2c(C)ccc(NC(=O)Nc3cccc(C)c3)c2=O)c1,26.5% (inactive)
21,CCc1cccc(C)c1NC(=O)Cn1nc2ccc(C(=O)NCc3ccccc3)cn2c1=O,74.5% (active)
22,Cc1cc(C)cc(NC(=O)Cn2cnc(-c3nc(C)cs3)c2)c1,-4.24% (inactive)
23,O=C(O)CC1(CC(=O)Nc2ccc(Oc3ccccc3)cc2)CCCC1,33% (active)

row,SMILES,inhibition
1,O=C(NCCc1c[nH]c2ccccc12)c1cc2cc(Cl)ccc2o1,16.2% (inactive)
2,COc1ccc(NC(=O)CSc2cn(CC(=O)N3CCCC3)c3ccccc23)cc1,-38.7% (inactive)
3,O=C(NCCc1ccccc1)N1CCC(n2c(=O)[nH]c3cncnc32)C1 (centres undefined),5.93% (inactive)
4,Clc1cc2nc(N3CCN(c4ccccn4)CC3)c3nncn3c2cc1Cl,75.6% (active)
5,CC(C)Cc1cc(-c2nn3c(-c4ccccc4Cl)nnc3s2)n[nH]1,-0.275% (inactive)
6,Cc1c(-c2nn3c(-c4ccco4)nnc3s2)cccc1[N+](=O)[O-],89.2% (active)
7,COc1ccc(-c2nc(-c3cccs3)no2)cc1OC,-15.4% (inactive)
8,O=C(Nc1cccnc1)[C@H]1C[C@@H]2CN(S(=O)(=O)C3CC3)C[C@H]1O2,-14% (inactive)
9,COc1ccc2ncc(S(=O)(=O)c3ccccc3)c(Nc3ccc(F)cc3)c2c1,17.2% (inactive)
10,CC(C)(C)c1nn(-c2ccccc2)c2[nH]c(=O)c(CNCCc3ccccc3)cc12,85% (active)
11,COc1ccc(-c2ccc3nc(N4CCC(C(N)=O)CC4)sc3n2)cc1,-18.5% (inactive)
12,CC(C)c1ccc(OCC(=O)NCc2nnnn2-c2ccc(Cl)cc2)cc1,4.83% (inactive)
13,Cc1cc2c(cc1CNC(=O)c1ccc3c(c1)CC(C)O3)OCCCO2 (centres undefined),-4.91% (inactive)
14,CC(C)Nc1ncnc2c1c(C(=O)N1CCCC1)c1ccccn12,55.5% (active)
15,CCC1=N[C@@]2(CC[C@@H]3CN(C(=O)Nc4ccc(CC)cc4)C[C@@H]32)C(=O)N1C,-21.1% (inactive)
16,O=C(O)c1ccc2c(=O)n3c(nc2c1)/C(=C/c1cccc(C(F)(F)F)c1)CC3,14.9% (inactive)
17,CCC(=O)c1ccc(OCC(=O)Nc2ccc3nc(C)sc3c2)cc1,-13% (inactive)
18,NC(=O)c1ccc(CN2CCC3(CC2)CC3c2nc(-c3cccc(Cl)c3)no2)cc1 (centres undefined),-39.4% (inactive)
19,O=C(Cc1csc(NC(=O)c2ccc(=O)[nH]c2)n1)NCc1ccco1,-11.3% (inactive)
20,Cc1ccc(N2C(=O)CN(S(=O)(=O)c3ccccc3)CC2(C)C(=O)NCCC(C)C)cc1C (centres undefined),6.01% (inactive)
